The text below walks through data of PubChem BioAssay (NCATS).

Structures are written as SMILES. Results filed as inconclusive are left out. Where a call stands in place of a potency, no number is given. Calls of active or inactive are those of the source. Calls come from the whole dose curve.

The nature of this test: Cytotoxicity counterscreen for inhibitors of SARS-CoV-2 cell entry (AID 1645845). Note: nearly all actives have a fitted effect of over 50% in size. As to conditions: cell viability (SARS-CoV-2 entry assay cells); series mostly up to 57.1 µM; activity change, negative = cytotoxicity: at the top concentration. The method in brief: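 Counterscreen run in the same HEK293-ACE2 line as the pseudotyped-particle entry assay, without particles. Viability after 48 h at 37 C was read as ATP luminescence, scaled between cell-containing and cell-free wells.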
As to `O=c1oc2ccccc2c(O)c1Cc1c(O)c2ccccc2oc1=O`, the “activity change, negative = cytotoxicity” value was 0.802% (inactive).

Turning to `COc1c2c(cc3c1OCO3)CCN(C)C2`, the compound was called inactive.

Consider `CCC1(c2ccc(N)cc2)CCC(=O)NC1=O` (stereo not given), for which the Potency entry is “inactive”.

With `C[C@]12CCC(=O)C=C1CC[C@@H]1[C@@H]2CC[C@]2(C)C(=O)CC[C@@H]12`, the compound was called inactive.

Take `O=P1(N(CCCl)CCCl)NCCCO1` (stereo not given): the Potency entry is “inactive”.
